# Source: PubChem BioAssay AID720504 (National Center for Advancing Translational Sciences (NCATS), 2013)
# In all, about 360,000 compounds went through this assay and about 10,000 (2.8%) were called active. About 4% were inconclusive and are not listed. What follows is part of a selection rich in actives, with near analogues and random picks from the rest. Values without a mark were called inactive. Calls follow the shape of the dose curve; as a rule, active = well fitted inhibition curve with a large enough effect; inconclusive = small, poorly fitted or top-dose-only effect; inactive = flat fitted curve, though single readings scatter.
# Target: Serine/threonine-protein kinase PLK1 (Homo sapiens) (UniProt P53350)
# Sequence (P53350 whole entry, looked up, the tested form may be a part): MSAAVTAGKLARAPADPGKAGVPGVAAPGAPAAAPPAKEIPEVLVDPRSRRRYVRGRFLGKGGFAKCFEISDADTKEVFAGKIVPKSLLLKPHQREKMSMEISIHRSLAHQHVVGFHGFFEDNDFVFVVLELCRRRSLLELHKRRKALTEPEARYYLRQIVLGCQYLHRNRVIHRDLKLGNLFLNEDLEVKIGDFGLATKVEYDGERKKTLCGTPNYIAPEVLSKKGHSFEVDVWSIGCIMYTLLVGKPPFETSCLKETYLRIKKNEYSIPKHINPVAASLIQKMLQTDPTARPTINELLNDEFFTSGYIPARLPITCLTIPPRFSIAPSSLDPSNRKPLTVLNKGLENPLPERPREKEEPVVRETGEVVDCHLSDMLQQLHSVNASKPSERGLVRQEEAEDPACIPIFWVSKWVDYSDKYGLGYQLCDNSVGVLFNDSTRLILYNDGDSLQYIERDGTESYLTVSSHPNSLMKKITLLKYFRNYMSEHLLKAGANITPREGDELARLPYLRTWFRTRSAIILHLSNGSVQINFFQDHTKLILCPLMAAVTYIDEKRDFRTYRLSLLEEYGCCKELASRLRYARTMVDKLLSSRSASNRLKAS
# Assay: qHTS for Inhibitors of PLK1-PDB (polo-like kinase 1 - polo-box domain): Primary Screen; also: nearly all actives have a fitted effect of over 65% in size; as to max response, negative = inhibition: series mostly up to about 57 µM
# Conditions: Plk1 PBD binding of FITC phosphopeptide, fluorescence polarization
# % is scaled to controls: 0 for no effect and ±100 for the full control effect; potency is read from the fitted curve at half-maximal effect.
SMILES,"max response, negative = inhibition",Potency
COc1cc(C(=S)N2CCOCC2)cc(OC)c1OC(=O)c1ccc([N+](=O)[O-])cc1[N+](=O)[O-],-24.3%,
COC(=O)c1ccc(/C=C2/C(=O)Oc3ccccc32)cc1,-0.125%,
CCCCc1ccc(S(=O)(=O)NC(=O)C2(C)CCN2C(=O)c2c(C)noc2C)cc1 (stereo not drawn),-12%,
CC(=O)NS(=O)(=O)c1ccc(NC(=S)NC(=O)C(C)(C)C)cc1,-8.92%,
CC(=O)c1nn(-c2ccccc2)c(=Nc2ccccc2)cc1C,-4.39%,
COC(=O)Cc1ccc(OC2(C)CCN(Cc3ccc4c(c3)OCCO4)C2)cc1 (stereo not drawn),-7.87%,
O=C(Nc1nccs1)C1CCCN1S(=O)(=O)c1cccc2cccnc12 (stereo not drawn),,26.7 µM (active)
CCn1c(COc2ccc(OC)cc2)nnc1SCC(=O)Nc1cc(OC)ccc1OC,-3.02%,
Cn1c(=O)c2cc(NC(=O)NCCc3cccs3)ccc2n1Cc1cccc(C(F)(F)F)c1,-2.39%,
COc1ccc(-c2cc(C(=O)N/N=C/c3cccnc3)c3ccccc3n2)c(OC)c1,1.56%,
COc1ccccc1-c1cc2nc(NCc3cccc(Cl)c3)ccn2n1,-9.83%,
Cc1cc(Br)cn2c(Cc3ccccc3C(F)(F)F)c(C3CCCCC3)nc12,-6.9%,
O=C(c1ccc(CS(=O)Cc2ccccc2Cl)o1)N1CCN(c2ccccc2)CC1 (stereo not drawn),-18.2%,
COc1ccc(C2C(C#N)=C(N)N(c3ncn[nH]3)C3=C2C(=O)CCC3)cc1 (stereo not drawn),,26.7 µM (active)
Cc1cc(C)c2cc(C#N)c(N3CCNCC3)nc2c1,-8.16%,
CN(C)C(=O)c1cccc(-c2cnc3sc(NCc4ccc5c(c4)OCO5)nn23)c1,-3.28%,
COc1ccc2oc(=O)cc(-c3cc4ccccc4o3)c2c1,,26.7 µM (active)
O=C1[C@H]2[C@@H](c3ccc(C(F)(F)F)cc3)N[C@]3(CCCN(Cc4ccc(Cl)cc4)C3=O)[C@H]2C(=O)N1Cc1ccccc1,-4.13%,
COc1ccc(NC(=O)Cn2c(-c3ccc(OC)cc3)cn(-c3ccc(C)cc3)c2=O)cc1,-2.89%,
COc1ccccc1Cc1c(-c2ccc(Cl)cc2)nc2c3ccccc3ccn12,-5.7%,
Cc1c(NC(=O)CSc2nnnn2-c2ccc(C(=O)O)cc2)c(=O)n(-c2ccccc2)n1C,-21.9%,
Cc1ccc(-c2nc3ccc(Cl)cn3c2Cc2ccccc2)cc1,-1.46%,

SMILES,"max response, negative = inhibition",Potency
CC1(C(=O)O)CCCN(C(=O)/C=C/c2ccccc2)C1 (stereo not drawn),-5.95%,
CCCCCn1nnnc1C1c2ccccc2C(=O)N1Cc1ccco1 (stereo not drawn),-6.84%,
CCc1nc2c(=O)[nH]cnc2o1,-1.77%,
O=C1NC[C@H](CCCCN2C[C@H](Cc3ccccc3)N(Cc3ccccc3)C(=O)C2=O)N(CCc2ccc(O)cc2)C1=O,3.35%,
Cc1ccc(C(=O)N2CC(=O)Nc3ccc(F)cc3C2c2ccc(F)cc2)cc1 (stereo not drawn),1.6%,
Cc1cc(C)c(NC(=S)N2CCCC2C(=O)O)c(C)c1 (stereo not drawn),,6.7 µM (active)
COc1ccc(OC)c(CNC(=O)Cn2nc(C)c3c(C)n(-c4ccc(C)cc4)nc3c2=O)c1,,26.7 µM (active)
CC(C)/C=N/NC(=O)c1cc(Br)ccc1O,-13.1%,
Cc1cc(/C=C2/NC(=O)NC2=O)c(C)n1-c1cccnc1,2.71%,
CC(=O)c1cccc(-c2cnc3c(NC=O)cc(-c4cccc(C(=O)N(C)C)c4)cn23)c1,-7.52%,
Cc1cc(C)c(S(=O)(=O)N2CCOCC2)cc1C,,10.6 µM (active)
O=S(=O)(NC1CC1)c1ccc(Cl)cc1,-11.6%,
N#CCCN(C(=O)Nc1ccc(Cl)c(Cl)c1)C1CCCCC1,9.26%,
O=C(CC1SC(=Nc2ccccc2)N(Cc2ccccn2)C1=O)Nc1cccc(Cl)c1 (stereo not drawn),,29.9 µM (active)
CC(=O)N1CCN(C(=O)c2cc(-c3ccc(Cl)s3)nc3ccccc23)CC1,4.68%,
OC[C@@H]1CN(Cc2ccncc2)C[C@H](n2cnc3c(N4CCN(c5ccccc5)CC4)ncnc32)O1,-12.1%,
Oc1ccc2ccc3cccc[n+]3c2c1,,4.74 µM (active)
CC(=O)Nc1cc(-c2ccccc2F)cn2c(-c3cccc(C(F)(F)F)c3)cnc12,-1.88%,
OC(c1ccc(F)cc1)c1ncc(-c2cccc(C(F)(F)F)c2)[nH]1 (stereo not drawn),1.19%,
CCc1nc2ccc(C(=O)NC3CCN(Cc4ccccc4)CC3)cn2c1N(CC)CCOC,-18.3%,
CCOC(=O)[C@]12CCCC=C1N(Cc1cccc3ccccc13)C(=O)[C@H](CC(=O)NCC13CC4CC(CC(C4)C1)C3)C2,-3.19%,
